# p53 reactivation – restores transcriptional activity of mutant p53 | Potency, µM (doses to about 92.2 µM), inactives show at the top dose activity change, positive = activation, hits mostly activators | H1299 p53-A138V BP100-luciferase reporter, luminescence, 24 h | 0.063% of 320,000 active; further: potency means the concentration at half of the fitted maximal effect; % of control where 0% means no effect; nearly all actives have a fitted effect of over 45% in size
#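 H1299 (p53-null), stable ts p53-A138V + BP100-Luc; 1000 cells/well, Opti-MEM/10% FBS; cpd 4 pt, 1:5; 24 h, 37 deg C, 5% CO2; detection reagent 10 min RT; luminescence.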
# VP16 counter – inhibits Gal4-VP16 luciferase reporter, ROR gamma counter-screen | Drosophila S2 Gal4-VP16 UAS-luciferase, luminescence, 20 h | Potency, µM (doses to about 53.6 µM), inactives show at the highest dose activity, negative = inhibition, hits mostly inhibitors | 3.5% of 310,000 active | AID 2546;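 further: Gal4-VP16 expression switched on by copper sulfate through the metallothionein promoter; potency means the concentration at half of the fitted maximal effect; on the % scale 0 is the no-effect control and ±100 the full control effect; nearly all actives have a fitted effect of over 50% in size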
# BRCA1 expr act – activators of BRCA1 expression. MCF7-BRCA1-FFLuc reporter, luminescence, 48 h; response scale: scaled: vehicle 0%, 10 µM genistein 100%. Potency, µM (titrated, usually from 46.1 µM), without a hit: top-dose activation, usual class: activators. 1.1% of 380,000 active. AID 624202; further: potency means the concentration at half of the fitted maximal effect; nearly all actives have a fitted effect of over 80% in size
#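 Using MCF7 cells harboring a BRCA1 firefly luciferase reporter, plated 2 h before compound pinning, the screen measured luminescence after 48 h incubation. Responses were normalized to DMSO and 10 microM genistein, then fitted for concentration-effect.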
# RORgamma inh – blocks mouse ROR gamma transcriptional activity. 5.4% of 310,000 active. P51450. Drosophila S2 Gal4-RORgamma UAS-luciferase reporter, 20 h. Potency, µM (titrated, usually from 53.6 µM), for the others: top-dose activity change, negative = inhibition, hits mostly inhibitors; further: potency means the concentration at half of the fitted maximal effect; on the % scale 0 is the no-effect control and ±100 the full control effect; nearly all actives have a fitted effect of over 60% in size
# Target sequence (P51450 whole entry, looked up, the tested form may be a part): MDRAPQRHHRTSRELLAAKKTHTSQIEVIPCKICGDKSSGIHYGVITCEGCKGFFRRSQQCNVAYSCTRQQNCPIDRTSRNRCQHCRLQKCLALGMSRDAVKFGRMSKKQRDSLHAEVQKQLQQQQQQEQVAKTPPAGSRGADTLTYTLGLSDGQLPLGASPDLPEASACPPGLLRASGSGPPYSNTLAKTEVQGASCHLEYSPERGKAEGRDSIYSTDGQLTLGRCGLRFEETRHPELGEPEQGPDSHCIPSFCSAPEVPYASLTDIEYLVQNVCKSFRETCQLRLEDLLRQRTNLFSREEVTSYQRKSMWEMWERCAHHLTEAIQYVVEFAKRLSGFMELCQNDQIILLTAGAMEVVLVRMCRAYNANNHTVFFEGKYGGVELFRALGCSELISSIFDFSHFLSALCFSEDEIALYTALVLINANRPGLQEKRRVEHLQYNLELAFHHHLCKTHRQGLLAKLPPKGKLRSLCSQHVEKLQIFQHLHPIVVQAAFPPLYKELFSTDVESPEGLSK
#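 In this cell-based reporter format, copper sulfate (700 uM final) drives Gal4–ROR gamma fusion expression from a metallothionein promoter in Drosophila Schneider cells; compounds preincubated 1 hr, reporter read after 20 hr at ambient temperature.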
# Giardia killer – Giardia lamblia killing; activity change, % at 7.66 µM, hits read low; AID 540267; Giardia lamblia trophozoite viability; 0.15% of 340,000 active; in the data active means activity change below about -80%; inconclusive means between about -30% and that limit;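 further: parasites exposed to compound for two days anaerobically before the ATP read; on the % scale 0 is the no-effect control and ±100 the full control effect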
#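 Trophozoites 100 cells/well + cpd; 48 hrs, 37 deg C, anaerobic. ATPLite 1-Step added, 15-30 min RT, luminescence read (ATP-based viability).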
# ELG1 DNA repair – ELG1-dependent DNA repair inhibition; HEK293T ELG1-luciferase reporter, luminescence, 16 h; DNA damage induced by 5-fluorouridine; Potency, µM (series often up to 46.1 µM), without a hit: at the top dose activity change, negative = inhibition, hits mostly inhibitors; 2.3% of 330,000 active; AID 504467; further: potency means the concentration at half of the fitted maximal effect; on the % scale 0 is the no-effect control and ±100 the full control effect; nearly all actives have a fitted effect of over 55% in size
#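 In this reporter screen, reduction of luminescence relative to DMSO vehicle indicated activity. Compounds and 5-fluorouridine were added together to 2,000 cells per well, incubated for 16 hr at 37 °C, then developed with ONE-Glo.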
# Active calls of the source: *; ? = inconclusive; . = no result shown; [ ] = another dose, or the depositor's remark. An excerpt weighted towards active compounds, which were near 7.6% of everything screened. Unless noted, the call rests on the fitted dose curve; in most records, active means well fitted curve in the direction sought with a large enough effect; inconclusive means small, poorly fitted or top-dose-only effect, or another doubt; inactive means no such curve, though single readings can be large; an effect the other way counts as inactive or inconclusive.
SMILES,p53 reactivation,VP16 counter,BRCA1 expr act,RORgamma inh,Giardia killer,ELG1 DNA repair
COc1ccc(C(=O)N2CCCC(c3ccccc3)C2)cc1 (stereo not given),-6.1%,7.3%,?,?,2.4,3.7%
Cc1csc(=N)n1-c1ccc(Cl)cc1,?,11.2µM*,?,?,-10.6,?
Cc1ccnc(NC(=O)Cc2c(F)cccc2Cl)c1,.,-2.1%,25.5%,?,18.9,-6.6%
NCCCCCc1nnc(SCc2ccccc2Cl)o1,-16.2%,0.447µM*,-67.4%,1µM*,-13.8,-5.3%
CCc1ccc(/C=C2\SC(=S)N(CCCC(=O)Nc3ccccc3C(=O)O)C2=O)cc1,-7.7%,20µM*,-40.2%,5.01µM*,-2.1,11.0%
COc1cc(/C=C2/SC(=S)N(Cc3ccccc3)C2=O)ccc1OCC(=O)O,.,12.3%,-30.0%,20.1%,13.0,?
C/C(=N\NC(=S)NC(C)C)c1ccccc1,11.3%,3.55µM*,4.3%,0.562µM*,-13.4,1.6%
O=C1c2ccccc2NC(c2ccco2)N1/N=C/c1ccco1 (stereo not given),12.1%,-7.9%,73.9%,-25.8%,1.9,?
Cc1csc(SCC(=O)Nc2nccs2)n1,1.2%,.,-5.2%,.,5.2,?
COc1ccc(-c2cc3ccc(O)cc3oc2=O)cc1,?,-5.6%,?,-13.2%,?,?
CCCCCOc1ccc(Br)cc1/C(C)=N/NC1=NCCN1,7.1%,?,-80.7%,2.51µM*,-10.7,?
O=C(Nc1ccc(Cl)cc1)N1CCC(c2ccccc2)C1 (stereo not given),14.6%,-20.7%,?,-31.9%,12.5,?
CN(C)/C=N/C(=S)Nc1ccccc1,0.8%,15.7%[10 µM],44.5%,15.8µM*,4.6,?
C#CCOc1c(Cl)cc(C2C3=C(CCCC3=O)N(CC(=O)O)C3=C2C(=O)CCC3)cc1OC,.,-1.1%,-1.4%,0.4%,5.5,-10.8%
O=C(Cc1cccc(NC(=O)C2CCN(C(=O)C3CCCCC3)CC2)c1)Nc1cccc(C(=O)N2CCOCC2)c1,.,.,15.6%,.,36.7,.
CCOc1cccc2sc(N(CCCN(C)C)C(=O)c3ccc(S(=O)(=O)N(CC)Cc4ccccc4)cc3)nc12,-10.1%,22.4µM*,-90.3%,?,1.8,5.7%
CC(C)Nc1nc2nonc2nc1Nc1ccccc1,0.3%,-2.5%,-48.1%,19.7%,-15.6,16.4µM*
CC(=O)C(C)Oc1ccc2c3c(c(=O)oc2c1)CCCC3 (stereo not given),24.7%,3.2%,11.2µM*,26.0%,1.8,?
COc1ccc(/C=C/C(=O)Nc2cccc(F)c2)cc1S(=O)(=O)N1CCOCC1,-2.9%,-21.0%,12.3%,21.0%,-6.9,20.6µM*
COc1ccc(OCC(=O)Nn2c(-c3ccc(C)cc3)nc3ccccc3c2=O)cc1,-6.7%,6.31µM*,-11.2%,-37.1%,-1.8,-1.5%
FC(F)C(F)(F)c1cc(-c2ccc(Cl)cc2)n[nH]1,?,1.7%,24.3%,19.8%,-13.4,?
O=C(C1=C[C@@H](c2ccc3c(c2)OCO3)C[C@@H](OCc2ccc(CO)cc2)O1)N1CCOCC1,-4.8%,6.7%,-5.9%,-0.2%,-1.3,13.1%
CCN(CC)CCC(c1ccc(OC)cc1)c1c(OC)cc(OC)c2c(C)cc(=O)oc12 (stereo not given),.,-15.8%,.,-17.4%,41.6,.
O=C(CCl)c1cc2c3c(c1)CC(=O)N3CCC2,-23.6%,3.55µM*,-21.7%,2µM*,-4.5,?
CC(C)COc1ccc(CSCCNC(=S)Nc2ccccc2)cc1,7.9%,3.16µM*,-37.0%,1.12µM*,11.5,0.6%
SMILES,p53 reactivation,VP16 counter,BRCA1 expr act,RORgamma inh,Giardia killer,ELG1 DNA repair
CN(C(=O)COC(=O)c1cnc(Cl)c(Cl)c1)C1CCCCC1,10.9%,.,-59.0%,.,-7.7,?
O=C(CC1S/C(=N/N=C2CCCCCC2)NC1=O)Nc1ccccc1C(F)(F)F (stereo not given),-0.3%,?,-8.2%,5.62µM*,1.6,-1.9%
CCc1ccc([C@H]2[C@@H]3C(=O)C[C@@H]4C(=O)N(C5CCCCC5)C(=O)[C@@H]4[C@@H]3CN2S(=O)(=O)c2ccc(C)cc2)cc1,.,.,-16.3%,.,.,.
CP(=O)(COC(=O)c1ccccc1)COC(=O)c1ccccc1,-4.3%,-19.9%,-0.1%,-10.7%,3.5,0.6%
Nc1c(C(=O)O)sc2nc(-c3ccccc3)cc(-c3ccc(Cl)cc3)c12,-9.4%,-7.5%,-30.6%,?,-7.8,?
CCOCc1c(C(=O)Nc2ccc3nc(N4CCOCC4)sc3c2)oc2ccccc12,0.5%,.,-77.6%,.,11.1,11.6µM*
O=C(c1oc2ccccc2c1N1CCCCC1)N1CCCCC1,4.8%,-0.5%,1.4%,21.0%,0.6,4.0%
Cc1cccc(-n2c(-c3ccoc3C)n[nH]c2=S)c1,4.7%,?,-32.9%,8.91µM*,-15.9,10.4%
O=S(=O)(CCSc1nc2ccccc2o1)c1nc2ccccc2s1,-25.8%,?,-80.6%,?,3.9,?
COc1ccc(OC)c(C2=NS(=O)(=O)N(C)C(C(=O)NCc3cccs3)=C2)c1,4.2%,-5.4%,0.0%,3.5%,-26.7,-13.4%
O=C(CNC(=O)c1cccc(OC(F)F)c1)OCn1nnc2ccccc2c1=O,?,-0.9%,-5.5%,-7.8%,-26.7,7.1%
CCCn1nc(C(=O)N2CCN(S(=O)(=O)c3ccc(C)c(C)c3)CC2)c2ccccc2c1=O,-4.6%,.,-8.2%,.,23.1,23.1µM*
O=S(=O)(N1CCCCC1)N1CCN(CC(O)COc2ccc3cc(Br)ccc3c2)CC1 (stereo not given),-3.3%,-10.8%,-57.6%,14.0%,-10.8,13µM*
Cc1ccc(C(C)C)c(OCC(=O)Nc2cccc(S(=O)(=O)NC3=NCCCCC3)c2)c1,-16.1%,-3.2%,-60.7%,-33.0%,-0.1,23.1µM*
O=C(COc1cccc2c1CCN(Cc1ccc(Br)cc1)C2=O)NCc1ccco1,-14.8%,-7.6%,-6.7%,?,0.7,18.4µM*
O=C1c2ccccc2C(O)N1c1cccnc1 (stereo not given),14.5%,-1.9%,5.8%,42.4%,4.1,11.8%
CC#CCN(Cc1ccco1)C(=O)C1CCC(=O)N(Cc2ccccc2F)C1 (stereo not given),8.2%,6.2%,-4.6%,?,-11.5,?
c1ccc(CN2CCN(CCCNc3ccc4nnc(-c5ccccc5)n4n3)CC2)cc1,0.7%,-4.8%,-2.1%,5.9%,-2.9,18.4µM*
CCCSc1ccc([C@@H]2[C@@H]3C(=O)N(CC)C(=O)[C@@H]3[C@]3(C(=O)OC)CCCCN23)cc1,3.6%,.,-17.6%,.,-5.6,4.2%

# Screening results as filed in PubChem BioAssay.
